Legend:
Settings in all cases: Compound Concentration (nM):1000
[1] = tested on: T1, AMPK-alpha1
T1 construct: gene PRKAA1

[2] = tested on: T2, AMPK-alpha2
T2 construct: gene PRKAA2

[3] = tested on: ANKK1
[4] = tested on: T3, ARK5
T3 construct: gene NUAK1

[5] = tested on: T4, ASK1
T4 construct: gene MAP3K5

[6] = tested on: T5, ASK2
T5 construct: gene MAP3K6

[7] = tested on: AURKA
[8] = tested on: AURKB
[9] = tested on: AURKC
[10] = tested on: AXL
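Note: KINOMEscan scanMAX binding as percent activity remaining versus control; lower means stronger binding.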

| Compound | Percent Control [1] [%] | Percent Control [2] [%] | Percent Control [3] [%] | Percent Control [4] [%] | Percent Control [5] [%] | Percent Control [6] [%] | Percent Control [7] [%] | Percent Control [8] [%] | Percent Control [9] [%] | Percent Control [10] [%] |
| --- | --- | --- | --- | --- | --- | --- | --- | --- | --- | --- |
| CCn1c(-c2nonc2N)nc2c(C#CC(C)(C)O)nc(OCCNC)cc21.Cl [GSK949675] | 100 | 100 | 100 | 100 | 95 | 100 | 90 | 100 | 100 | 100 |
| COc1ccccc1-c1cc(/C=C2\C(=O)Nc3ncc(Br)cc32)cc(Br)c1O [GW442130X] | 100 | 94 | 100 | 100 | 98 | 100 | 25 | 48 | 80 | 92 |
| Cl.O=C(Nc1ccc(Oc2ccc3[nH]c(NC(=O)c4ccco4)nc3c2)cc1)Nc1cc(C(F)(F)F)ccc1F [GW683134A] | 67 | 82 | 100 | 100 | 100 | 93 | 98 | 13 | 56 | 0 |
| Cl.O=S1CCN(Cc2ccc(-c3ccc4ncnc(Nc5ccc(OCc6ccccc6)c(F)c5)c4c3)o2)CC1 [GW576924A] | 100 | 100 | 88 | 100 | 100 | 69 | 100 | 100 | 100 | 100 |
| CN1CCN(C(=O)c2ccc(NC(=O)Nc3ccc(N(C)c4ccnc(Nc5ccc(CS(C)(=O)=O)cc5)n4)cc3)cc2)CC1.Cl [GW830263A] | 82 | 87 | 28 | 78 | 100 | 67 | 0 | 0.4 | 0.2 | 9.7 |
| CN(C)c1cc2c(Nc3ccc4c(cnn4Cc4ccccc4)c3)ncnc2cn1 [GW282974X] | 90 | 100 | 100 | 100 | 100 | 73 | 74 | 100 | 92 | 98 |
| COc1ccc2cc(-c3c(-c4ccncc4)nc(-c4ccc(S(C)(=O)=O)cc4C)n3C)ccc2c1 [SB-633825] | 53 | 90 | 100 | 100 | 83 | 74 | 87 | 66 | 85 | 88 |
| CCc1ccc(Oc2nccc(-c3c(-c4ccc(F)cc4)ncn3C3CCNCC3)n2)cc1 [SB-242719] | 100 | 99 | 83 | 100 | 84 | 66 | 81 | 100 | 98 | 100 |
| NS(=O)(=O)c1ccc(Nc2ncc(-c3ccccc3)o2)cc1 [GW572399X] | 100 | 95 | 82 | 100 | 100 | 77 | 100 | 43 | 100 | 100 |
| CCS(=O)(=O)c1ccc(OC)c(Nc2ncc(-c3cccc(OC)c3)o2)c1 [GW580509X] | 100 | 100 | 95 | 100 | 100 | 85 | 88 | 83 | 100 | 95 |
| COc1cccc(-n2ncc3c(N/N=C/c4ccncc4)ncnc32)c1 [GW784752X] | 100 | 86 | 79 | 96 | 100 | 62 | 69 | 89 | 94 | 100 |
| CC1=C(C(=O)Nc2ccc3[nH]ncc3c2)C(c2ccc(Cl)c(Cl)c2)CC(=O)N1 (stereo not shown) [GSK299115A] | 67 | 97 | 100 | 85 | 98 | 82 | 45 | 60 | 56 | 100 |
| COc1ccc2c(-c3ccnc(Nc4cccc(OC(F)(F)F)c4)n3)cnn2n1 [GW810372X] | 100 | 100 | 89 | 100 | 100 | 78 | 100 | 100 | 57 | 87 |
| O=C1Nc2ccc(C(=O)c3ccco3)cc2C1=Cc1cc(Cl)c(O)c(Cl)c1 [GW406108X] | 90 | 94 | 9.2 | 100 | 100 | 72 | 35 | 22 | 58 | 100 |
| O=C(Nc1n[nH]c2nc(-c3ccc(O)cc3)c(Br)cc12)C1CC1 [SB-725317] | 100 | 100 | 100 | 100 | 100 | 100 | 100 | 91 | 59 | 100 |
| COc1cc(C)c(N(C)C(=O)CN(C)C)cc1Nc1nc(Nc2cccc(F)c2C(N)=O)c2cc[nH]c2n1 [GSK2219385] | 100 | 100 | 94 | 86 | 100 | 70 | 85 | 93 | 90 | 76 |
| COc1cc(C=NNc2ncnc3c2cnn3-c2ccccc2)ccc1O [GW513184X] | 100 | 100 | 48 | 84 | 100 | 100 | 33 | 96 | 59 | 60 |
| Cl.O=C(O[C@H]1CN[C@H](C#Cc2cc3ncnc(Nc4ccc5c(cnn5Cc5ccccc5)c4)c3s2)C1)N1CCOCC1 [GSK200398A] | 100 | 92 | 100 | 91 | 100 | 88 | 71 | 84 | 100 | 100 |
| CC(C)COC(=O)c1ccc2c(c1)/C(=C/Nc1ccc(S(N)(=O)=O)cc1)C(=O)N2 [GW416981X] | 100 | 92 | 44 | 97 | 100 | 85 | 66 | 65 | 35 | 100 |
| Cl.O=C(Nc1ccc(Oc2ccc3[nH]c(NC(=O)c4ccccc4)nc3c2)cc1)Nc1cc(C(F)(F)F)ccc1F [GW709042A] | 56 | 100 | 95 | 100 | 100 | 80 | 82 | 61 | 37 | 0 |

| Compound | Percent Control [1] [%] | Percent Control [2] [%] | Percent Control [3] [%] | Percent Control [4] [%] | Percent Control [5] [%] | Percent Control [6] [%] | Percent Control [7] [%] | Percent Control [8] [%] | Percent Control [9] [%] | Percent Control [10] [%] |
| --- | --- | --- | --- | --- | --- | --- | --- | --- | --- | --- |
| NS(=O)(=O)c1ccc(N/N=C2\C(=O)Nc3ccc(C(=O)NCc4ccncc4)cc32)cc1 [GW300657X] | 78 | 83 | 27 | 86 | 100 | 70 | 57 | 59 | 76 | 95 |
| COc1ccc(COc2ccc(Cc3cnc(N)nc3N)cc2OC)cc1 [GW632580X] | 89 | 99 | 81 | 100 | 80 | 85 | 76 | 100 | 100 | 100 |
| NS(=O)(=O)c1ccc(N/N=C2\C(=O)Nc3ccc(-c4cnco4)cc32)cc1 [GW276655] | 95 | 100 | 65 | 100 | 100 | 85 | 70 | 66 | 65 | 100 |
| COc1ccc2[nH]c3c4[nH]c5ccc(OC)cc5c4c4c(c3c2c1)C(=O)NC4=O [GW296115X] | 44 | 54 | 71 | 25 | 83 | 86 | 57 | 16 | 17 | 30 |
| COc1cc(/C=N/Nc2ncnc3[nH]ncc23)ccc1O [GW578748X] | 79 | 54 | 21 | 100 | 100 | 75 | 41 | 56 | 58 | 65 |
| COc1cc(N2CCN(C(C)C)CC2)ccc1Nc1nc(Nc2ccc(F)cc2C(=O)NC[C@@H](O)CO)c2cc[nH]c2n1 [GSK1392956A] | 100 | 100 | 92 | 67 | 100 | 73 | 95 | 91 | 90 | 46 |
| CN(C)CCNC(=O)Nc1ccc(N(C)c2ccnc(Nc3ccc(CS(C)(=O)=O)cc3)n2)cc1.Cl [GW830900A] | 87 | 74 | 88 | 48 | 100 | 80 | 8.8 | 4.4 | 4.5 | 58 |
| Nc1ncnc2occ(-c3ccc(NC(=O)Nc4cc(C(F)(F)F)ccc4F)cc3)c12 [GW770249X] | 100 | 86 | 32 | 100 | 100 | 80 | 66 | 5.7 | 35 | 0 |
| COc1cc2ncn(-c3cc(O[C@H](C)c4ccccc4Cl)c(C(N)=O)s3)c2cc1OC [GSK237701A] | 54 | 100 | 100 | 29 | 100 | 97 | 87 | 38 | 74 | 50 |
| C[C@@H](Oc1cc(-n2cnc3ccc(OC4CCN(C)CC4)cc32)sc1C(N)=O)c1ccccc1Cl [GSK579289A] | 45 | 100 | 63 | 19 | 99 | 66 | 76 | 94 | 65 | 67 |
| COc1cc2ncnc(Nc3ccc4c(cnn4Cc4ccccc4)c3)c2cc1OC.Cl [GW282449A] | 100 | 100 | 88 | 100 | 100 | 74 | 100 | 100 | 87 | 89 |
| C/C(Nc1ccc(S(N)(=O)=O)cc1)=C1/C(=O)Nc2ccccc21 [GW335962X] | 78 | 87 | 50 | 100 | 100 | 69 | 66 | 16 | 71 | 73 |
| COc1cccc(-c2c[nH]c3c(N/N=C/c4ccncc4)ncnc23)c1 [GW814408X] | 100 | 85 | 100 | 100 | 100 | 100 | 82 | 75 | 48 | 71 |
| Cl.c1ccc(Cc2nc3ccc(Nc4ncnc5ccccc45)cc3[nH]2)cc1 [GR269666A] | 100 | 100 | 94 | 100 | 100 | 77 | 100 | 100 | 100 | 100 |
| CCS(=O)(=O)c1ccc(OC)c(Nc2ncc(-c3cccc(F)c3)o2)c1 [GW621970X] | 100 | 91 | 100 | 100 | 100 | 75 | 100 | 89 | 100 | 97 |
| NS(=O)(=O)c1ccc(N/N=C2\C(=O)Nc3ccc(Cl)cc32)cc1 [GW280670X] | 100 | 88 | 97 | 100 | 100 | 91 | 91 | 100 | 100 | 100 |
| NS(=O)(=O)c1ccc(N/N=C2\C(=O)Nc3ccc(C(=O)NCCc4c[nH]cn4)cc32)cc1 [GW300660X] | 100 | 100 | 59 | 80 | 100 | 65 | 72 | 55 | 99 | 100 |
| Cc1cc(O)cc(C)c1/C=C/c1cncc(C(N)=O)c1 [GW435821X] | 100 | 83 | 85 | 100 | 100 | 79 | 85 | 100 | 100 | 100 |
| COC(=O)Nc1nc2ccc(Oc3ccc(NC(=O)Nc4cc(C(F)(F)F)ccc4F)cc3)cc2s1.Cl [GW693917A] | 69 | 82 | 85 | 100 | 100 | 64 | 71 | 13 | 50 | 6 |
| CC1=C(C(=O)Nc2ccc3[nH]ncc3c2)C(c2ccc3ccccc3c2)CC(=O)N1 (stereo not shown) [GSK270822A] | 76 | 81 | 100 | 81 | 98 | 84 | 39 | 49 | 62 | 91 |

Source: paper PMC7826789 (International Journal of Molecular Sciences, 2021)
